Mcl1 Noxa PPI: Mcl-1/Noxa binding inhibitors, primary screen, biochemical, TR-FRET, 1536-well; TR-FRET Mcl-1/Noxa peptide binding, 2 h; inhibition, % at 21.7 µM; hit rate 1.5% among 220,000;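 active = compounds that cut the protein-peptide binding signal by more than 50% relative to plate controls in a single-dose test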;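 also: His-tagged Mcl-1 with rhodamine Noxa BH3 peptide and terbium anti-His antibody; 0% = Mcl-1 plus Noxa peptide wells and 100% = peptide-only wells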
Bim-Mcl-1: inhibitors of Bim peptide binding to Mcl-1, primary screen, biochemical, bead-based flow cytometry, multiplex; inhibition, % at 10 µM; Induced myeloid leukemia cell differentiation protein Mcl-1 (Homo sapiens), Q07820; hit rate 0.1% among 190,000; Bim peptide-Mcl-1 binding; AID 1009, 2008; in the data active = inhibition above about 40%;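 also: 0% = no compound tracer wells and 100% = peptide blocker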
MCL1 BIM primary: inhibitors of MCL1 binding to BIM-BH3, primary screen, biochemical, fluorescence polarization; inhibition, % at 10.9 µM; GST-MCL1 / FITC-Bim-BH3 fluorescence polarization; hit rate 0.68% among 320,000; Induced myeloid leukemia cell differentiation protein Mcl-1 (Homo sapiens), Q07820;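 active = inhibition above the mean inhibition of all tested compounds plus 3 SD, set per campaign, cut at about 40% in these data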;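 also: 0% = DMSO wells and 100% = unlabeled Bim-BH3 peptide control; higher means more loss of mP so more displacement of Bim peptide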
Mcl1-Bid inh: Mcl-1/Bid binding inhibitors, primary screen, biochemical, TR-FRET, 1536-well | inhibition, % at 21.7 µM | hit rate 0.97% among 220,000 | TR-FRET Mcl-1/Bid-Dy647 peptide binding | AID 1021, 2008 | Induced myeloid leukemia cell differentiation protein Mcl-1 (Homo sapiens), Q07820;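 active = compounds that cut the binding signal by more than half at the single screening dose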;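 also: His-tagged Mcl-1 with europium anti-His antibody binding Bid BH3 peptide; 0% = Mcl-1 plus peptide wells and 100% = peptide-only wells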
GLD-1 TGE inh: GLD-1/TGE RNA complex disruptors, primary screen, biochemical, fluorescence polarization; Female germline-specific tumor suppressor gld-1 (Caenorhabditis elegans), Q17339; purified GLD-1 + fluorescein TGE RNA; inhibition, % at 5.96 µM; hit rate 0.44% among 320,000;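 active = percent inhibition above a per-plate cutoff, the plate mean of test compounds plus 3 SD, cut at about 30% in these data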;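 also: 0% = DMSO wells with GLD-1 and probe and 100% = wells lacking GLD-1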
Bcl-xL primary: inhibitors of human Bcl-xL, primary screen, biochemical, fluorescence polarization, HTS. Bcl-2-like protein 1 (Homo sapiens), Q07817. GST-Bcl-xL / FITC-Bim BH3 peptide fluorescence polarization. inhibition, % at 10.9 µM. hit rate 0.7% among 320,000;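 active = inhibition above the mean of all tested compounds plus 3 SD, cutoff set per campaign, cut at about 30% in these data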;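 also: 0% = DMSO wells and 100% = unlabeled Bim-BH3 peptide competitor; inhibitors lower millipolarization by displacing the labeled peptide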
Target sequence (Q07817 whole entry, looked up): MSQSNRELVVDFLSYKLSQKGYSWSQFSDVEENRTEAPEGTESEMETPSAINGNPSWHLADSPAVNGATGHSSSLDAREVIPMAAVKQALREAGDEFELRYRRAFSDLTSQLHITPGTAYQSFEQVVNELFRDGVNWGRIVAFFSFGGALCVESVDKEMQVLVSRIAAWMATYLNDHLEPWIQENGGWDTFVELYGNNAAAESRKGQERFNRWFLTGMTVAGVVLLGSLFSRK
* hit, by the source's call; . = not tested or not shown. An excerpt weighted towards active compounds, which were near 2.3% of everything screened.

SMILES	Mcl1 Noxa PPI	Bim-Mcl-1	MCL1 BIM primary	Mcl1-Bid inh	GLD-1 TGE inh	Bcl-xL primary
CN(C)c1ccc(CN(C(=O)c2ccccc2Br)C2CCS(=O)(=O)C2)cc1 (stereo not drawn)	.	.	5.4	.	-3.6	4.7
O=C(NNC(=O)C12CC3CC(CC(O)(C3)C1)C2)c1csc(N2CCOCC2)n1	.	.	10.6	.	-3.9	3.1
COc1ccc(Nc2nc(-c3ccccc3)c3ccccc3n2)cc1	2.0	12.0	7.7	8.6	0.9	2.6
N#Cc1ccsc1NC(=O)CN1CCCCCC1	16.9	1.0	2.1	-46.5	14.4	2.6
CCN(CC)S(=O)(=O)c1ccc(N2CCOCC2)c(NC(=O)c2c3c(nc4ccccc24)CCC3)c1	91.0*	-2.0	24.4	19.7	4.8	7.5
O=C(N=Nc1c(O)[nH]c2ccc([N+](=O)[O-])cc12)c1cc(-c2ccccc2Cl)nc2ccccc12	76.6*	-4.0	4.5	96.0*	-3.1	-0.1
C[N+](C)(C)c1ccc(/C=N/Nc2nc(Cl)c(C#N)c(Cl)c2Cl)cc1	36.9	-4.0	-9.2	90.8*	-18.6	-1.9
CC(=O)Nc1ccc(C(=O)Nc2nc(-c3cccnc3)cs2)cc1	34.9	0.0	-25.9	-40.2	3.7	-18.5
CCCn1c(C(C)NS(=O)(=O)c2ccccc2)n[nH]c1=S (stereo not drawn)	.	.	-15.3	.	9.1	0.6
COC(=O)c1c(C)[nH]c(C)c1C(C)=O	4.9	.	-2.4	71.2*	7.5	-0.5
CCOc1ccc(-c2csc(/C(C#N)=C\c3ccc(O)c([N+](=O)[O-])c3)n2)cc1	56.0*	-3.0	-1.9	-23.1	-1.3	-1.9
O=C(O)CCN1C(=O)/C(=C\c2ccc(OCc3ccccc3)c(OCc3ccccc3)c2)SC1=S	.	.	4.4	.	5.6	2.6
CCOc1ccc(C(=O)NN2CCOCC2)cc1	.	.	9.1	.	6.4	6.5
COc1ccc(CCNS(=O)(=O)c2ccc3c(c2)CCN3C(=O)CCC(=O)O)cc1OC	-3.0	0.0	-10.5	-28.1	-7.9	-4.4
COc1cc(/C=N/NC(=O)C2C3CCCCC32C)cc(Br)c1O (stereo not drawn)	50.9*	-6.0	1.8	-13.1	-6.1	4.8
CCCCN(C(=O)CSc1nnc(-c2ccc(OC)cc2)n1CC)c1c(N)n(Cc2ccccc2)c(=O)[nH]c1=O	60.4*	-3.0	-10.7	-39.4	6.7	4.5
O=C(O)COc1ccccc1/C=C1\SC(=S)N(c2cccnc2)C1=O	-2.7	.	7.5	-47.0	13.2	2.3
Cc1ccc(C(=O)Nc2nc(-c3cc(Cl)sc3Cl)cs2)cc1	53.4*	5.0	4.8	-5.1	3.7	0.7
CN(C)c1ccc(NC(=O)C2CCCN(S(=O)(=O)c3ccccc3)C2)cc1 (stereo not drawn)	69.3*	-1.0	19.4	-20.1	3.5	7.0
COc1ccc(C(=O)c2sc3nc(-c4ccccc4)ccc3c2N)cc1OC	94.5*	15.0	-36.9	59.4*	-26.2	2.3
C=CSc1sc(Cl)c(N(CC)CC)c1[N+](=O)[O-]	52.3*	-1.0	26.4	-55.5	-1.4	9.0
O=S(=O)(c1ccc(-c2ccon2)s1)N1CCN(c2ccncc2)CC1	71.6*	.	0.4	-13.5	-4.5	-4.1
C1CCC(n2nnnc2CN2CCCC2)CC1	18.8	1.0	1.2	2.6	-3.2	4.6
O=C(O)c1ccccc1NSc1ccccc1[N+](=O)[O-]	21.9	51.0*	20.1	2.3	1.9	19.3
C#CCOCCOCCOCCNc1nc(N2CCN(C(=O)[C@H]([C@@H](C)CC)n3cc([C@@H](N)CO)nn3)CC2)nc(N2CCN(C(=O)[C@H]([C@@H](C)CC)n3cc([C@@H](N)CO)nn3)CC2)n1	11.4	.	.	-38.5	.	.
OC(C#Cc1ccccn1)c1cccs1 (stereo not drawn)	8.0	-4.0	43.6*	-13.4	21.4	42.3*

Source: PubChem BioAssay
